# Test results reported in ChEMBL document CHEMBL3433997, “St. Jude Leishmania screening dataset” (2016).
# Target: Glucose transporter (Leishmania mexicana) (UniProt O61059)
# Test: ST_JUDE_LEISH: Cytotoxicity at 2uM final concentration against transgenic Leishmania Mexicana promastigotes LmGT2 that are glucose transport deficient and complemented with the L. Mexicana glucose transporter 2. Activity is measured by DNA content using SYBR green in vitro
# Assay type: functional
row,Structure (SMILES),inhibition [%]
1,NC1CCCN(Cc2cccc(-c3cccc(-c4nc5ccccc5[nH]4)c3)c2)C1 (stereo not given),5.75
2,O=S(=O)(NCCN1CCCC1)c1ccc(-c2ccc(CNC3Cc4ccccc4C3)cc2)s1,1.34
3,COc1ccc(Nc2ncc(C#N)c(Nc3ccccc3C(N)=O)n2)cc1N1CCN(C)CC1,9.63
4,COc1ccc2nccc(NC(=O)OC3CCC(NCc4ccc5c(n4)NC(=O)CS5)CC3)c2c1 (stereo not given),3.92
5,CC(O)C1CCCCN1C(=O)c1cccc(-c2cccc(-c3nc4ccccc4[nH]3)c2)c1 (stereo not given),-0.24
6,COc1cccc(Nc2c(C(N)=O)cnc3ccc(-c4ccccc4)cc23)c1,1.58
7,O=C(/C=C/c1ccc(Cl)c(Cl)c1)NCCCCN1CCCN(C(=O)Nc2ccc(F)c(Cl)c2)CC1,-0.33
8,Cc1ccc(S(=O)(=O)N(CCCN2CCN(C)CC2)Cc2csc(-c3ccc(CNCc4ccccc4)cc3)n2)cc1,9.91
9,CN(C)CCOc1cc(NC(=O)Nc2ccc(-c3ccccc3)cc2Cl)ccc1I,-2.09
10,N#Cc1cncc(-c2nc3c(N4CCC(Cc5ccccc5)CC4)cccc3n2CCNCc2ccccc2)c1,6.16
11,Clc1ccc(-c2cnc3ccc(NCCc4cccnc4)nn23)cc1,0.12
12,CCOCCCNc1nc2cc(OC)c(OC)cc2c2nc(-c3ccccc3)nn12,-2.64
13,Cc1nc(C)c(-c2ccc(Oc3cc(Cl)cc(Cl)c3)cc2)c(O)c1Cl,0.49
14,O=C(Nc1ccccc1)N(Cc1cccc(-c2ccc(CNCCc3ccccc3)cc2)c1)C1CCN(Cc2ccccc2)CC1,0.13
15,COc1ccc2ccc(F)c(CC(=O)N3CCOC(CNCc4cccc(-c5ccc(F)cc5)n4)C3)c2n1 (stereo not given),-0.12
16,N#Cc1ccc2c(c1)CN(C1CCC(NC(=O)c3cc(-c4ccc(Cl)cc4)cs3)CC1)CCC2 (stereo not given),1.7
17,c1ccc(-c2ccc(CNCCCNc3nc4ccccc4[nH]3)cc2)cc1,6.92
18,COc1cc(C(=O)Nc2nc3ccccc3[nH]2)ccc1OCC(=O)Nc1cccc(C(F)(F)F)c1,1.11
19,CN1CCCN(Cc2cccc(-c3ccc(NC(=O)c4cccc(Cl)c4)cc3)c2)CC1,69.1
20,COc1cc(NC(=O)/C=C/c2cc(F)cc(F)c2F)cc(OCCN2CCN(CCN3CCOCC3)CC2)c1,2.54

row,Structure (SMILES),inhibition [%]
1,Cc1ccnc2nc(C(=O)Nc3cc(C(F)(F)F)ccc3N3CCCCC3)nn12,1.77
2,O=C(Cn1c(CCc2cccc(F)c2F)cc(=O)c2ccccc21)N(CCN1CCCCC1)Cc1ccc(-c2ccc(C(F)(F)F)cc2)cc1,3.76
3,Oc1ccc(Cl)cc1-c1cc(C(F)(F)F)nc(-c2ccccc2)n1,8.28
4,c1cn(CCCNc2ncc(-c3ccsc3)c(-c3nccs3)n2)cn1,9.4
5,COc1cc2nc(Nc3ccc(N4CCOCC4)cc3)nc(N)c2cc1OC,-0.6
6,CCc1c(CCNCCCCCCNCCc2ccc(Br)cc2)ccc(O)c1O,1.12
7,CS(=O)(=O)Cc1ccc(Nc2nccc(NC3CCN(c4nccc(C(F)(F)F)n4)CC3)n2)cc1,-2.6
8,CCN(CC)CCN(Cc1ccc(-c2ccc(C(F)(F)F)cc2)cc1)C(=O)Cn1cc(Cc2cnn(C)c2)c(=O)nc1/C=C/c1ccc(F)cc1,2.56
9,CN1CCN(CCCNCc2ccccc2-c2cccc(CNCc3ccc4c(c3)OCO4)c2)CC1,2.45
10,COc1cc(C)nc2ccc(NC(=O)c3cc(C(F)(F)F)cc(C(F)(F)F)c3)cc12,10.1
11,CC[C@H](C)CNC(=O)c1cccc(-c2ccc(CN3CCC(N4CCCC4)CC3)cc2)n1,1.28
12,c1ccc2c(CNc3ccnc(NCc4cccc5ccccc45)n3)cccc2c1,7
13,COCCOc1ccc(Nc2nccc(-c3c(-c4cccc(NC(=O)c5c(F)cccc5F)c4)nn4ccccc34)n2)cc1F,1.25
14,Cc1cc(NCCc2ccccc2)nc(NC(=N)Nc2cccc(F)c2)n1,-0.09
15,Cc1cc(C=C2SC(=Nc3ccccc3)N(C3CCCC3)C2=O)c(C)n1-c1ccc(Cl)cc1,1.29
16,CC(C)(C)CC(=O)Nc1ccc(Nc2cc(-c3ccncc3)cc3ncc(C(N)=O)cc23)cc1,1.26
17,CCOc1ccc2nc(N(CCCn3ccnc3)C(=O)C=Cc3cccs3)sc2c1,-8.76
18,O=C(Nc1cc(Cl)ccc1O)c1ccc(Oc2ccc(C(=O)Nc3cc(Cl)ccc3O)cc2)cc1,-1
19,Cc1cccc(Nc2nccc(NCC(O)c3ccc(C(F)(F)F)cc3)n2)c1 (stereo not given),2.83
20,N#Cc1cc(C(=O)c2cc(Br)ccc2O)cn(-c2cc(Cl)cc(Cl)c2)c1=O,-3.61
